# Data reported in PubChem BioAssay (NCATS).
# Results filed as inconclusive are left out. Where a call stands in place of a potency, no number is given. Active and inactive are the calls of the source. Calls come from the whole dose curve; as a rule, active = well fitted curve in the direction sought with a large enough effect; inconclusive = small, poorly fitted or top-dose-only effect, or another doubt; inactive = no such curve, though single readings can be large; an effect the other way counts as inactive or inconclusive.
# What was measured:
# [1] = qHTS of pediatric cancer cell lines to identify multiple opportunities for drug repurposing: Primary screen for SJ-GBM2 cells (AID 1347091)
# Outline: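 Viability measured as metabolically active cells via CellTiter-Glo luminescence following 48 hours of compound exposure, 11-point dilutions in confirmatory testing. 500-1,000 cells/well plated 5 hours before dosing; controls were DMSO and 2.3 µM bortezomib.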
# [2] = qHTS of pediatric cancer cell lines to identify multiple opportunities for drug repurposing: Primary screen for SK-N-MC cells (AID 1347093)
# Outline: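 Metabolically active cells were quantified by ATP-dependent luminescence (CellTiter-Glo, 15 min at room temperature) following 48 h treatment. Cells had been plated at 500-1,000 per well and settled for 5 h beforehand.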
# [3] = qHTS of pediatric cancer cell lines to identify multiple opportunities for drug repurposing: Primary screen for BT-37 cells (AID 1347094)
# Outline: (§1)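 500-1,000 cells/well; 5 h pre-incubation 37 °C/5% CO2; compound pinned; 48 h; CellTiter-Glo, 15 min RT; luminescence. MIPE 11-pt from 0.78 nM, NPC 8-pt from 0.59 nM final. Bortezomib 2.3 µM final as positive control.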
# [4] = qHTS of pediatric cancer cell lines to identify multiple opportunities for drug repurposing: Primary screen for NB-EBc1 cells (AID 1347095)
# Outline: as §1
# [5] = qHTS of pediatric cancer cell lines to identify multiple opportunities for drug repurposing: Primary screen for LAN-5 cells (AID 1347100)
# Outline: (§2)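 Viability after 48 h compound treatment at 37C, 500-1,000 cells/well, read as ATP luminescence with CellTiter-Glo. Primary screens used 11-point (MIPE, 0.78 nM-46 µM) or 8-point (NPC, 0.59 nM-46 µM) final concentrations; follow-up screens used 11-point dilutions.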
# [6] = qHTS of pediatric cancer cell lines to identify multiple opportunities for drug repurposing: Primary screen for A673 cells (AID 1347092); note: nearly all actives have a fitted effect of over 45% in size
# Outline: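 Luminescence from CellTiter-Glo, taken after 15 min at room temperature, served as the proxy for metabolically active cells following 48 h treatment. Both potency and efficacy were taken from curves fitted to the titration data.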
# [7] = qHTS of pediatric cancer cell lines to identify multiple opportunities for drug repurposing: Primary screen for U-2 OS cells (AID 1347096); note: nearly all actives have a fitted effect of over 50% in size
# Outline: as §2
# [8] = qHTS of pediatric cancer cell lines to identify multiple opportunities for drug repurposing: Primary screen for Saos-2 cells (AID 1347097); note: nearly all actives have a fitted effect of over 40% in size
# Outline: as §1
# [9] = qHTS of pediatric cancer cell lines to identify multiple opportunities for drug repurposing: Primary screen for NB1643 cells (AID 1347099); note: nearly all actives have a fitted effect of over 50% in size
# Outline: as §1
# [10] = qHTS of pediatric cancer cell lines to identify multiple opportunities for drug repurposing: Primary screen for SK-N-SH cells (AID 1347098); note: nearly all actives have a fitted effect of over 65% in size
# Outline: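 Cells (500-1,000/well) rested 5 h, then received compounds for 48 h; metabolically active cells were measured by CellTiter-Glo luminescence. Final concentrations spanned up to 46 µM (MIPE, 11-point) or 0.59 nM-46 µM (NPC, 8-point) in primary screens, 11-point in follow-ups.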
# Potency is the fitted concentration of half-maximal effect.
Structure (SMILES),Potency [1],Potency [2],Potency [3],Potency [4],Potency [5],Potency [6],Potency [7],Potency [8],Potency [9],Potency [10]
c1cc(-c2sc(-c3ccncc3)c(-c3ccncc3)c2-c2ccncc2)ccn1,inactive,20.9 µM (active),inactive,inactive,inactive,,,,,
OC[C@H]1O[C@@H](Oc2cc(O)cc(C=Cc3ccc(O)cc3)c2)[C@H](O)[C@@H](O)[C@H]1O,inactive,,,inactive,inactive,9.35 µM (active),inactive,inactive,inactive,
COc1cccc(-c2cc(=O)c3ccccc3o2)c1N,inactive,0.662 µM (active),inactive,inactive,inactive,,,inactive,20.9 µM (active),
OC[C@H]1O[C@@H](n2cnc3c2NC=NC[C@@H]3O)C[C@H]1O,inactive,,inactive,inactive,inactive,,inactive,inactive,,inactive
NC(=O)c1ccc2nc(-c3ccc(Oc4ccc(Cl)cc4)cc3)[nH]c2c1,inactive,,,inactive,,,inactive,inactive,inactive,inactive
Cn1cc(C=C2C(=O)Nc3cccnc32)c2ccccc21,inactive,,inactive,inactive,inactive,,inactive,inactive,inactive,inactive
CC(C)C(=O)Nc1ncc(-c2cc(C(F)F)nn2-c2c(Cl)cccc2Cl)s1,20.9 µM (active),,,16.6 µM (active),23.5 µM (active),,,18.7 µM (active),,24.1 µM (active)
O=C(O)C(O)Cc1ccc(O)c(O)c1 (stereo not drawn),inactive,,inactive,,,,,,inactive,inactive
Nc1ncnc2c1ncn2[C@@H]1O[C@H](CO)C[C@@H]1O,inactive,,inactive,,inactive,,inactive,inactive,,
CC[C@H]1OC(=O)[C@H](C)C(=O)[C@H](C)[C@@H](O[C@H]2O[C@H](C)C[C@H](N(C)C)[C@@H]2O)[C@](C)(OC)C[C@@H](C)C(=O)[C@H](C)[C@H]2N(CCCCn3cnc(-c4cccnc4)c3)C(=O)O[C@]12C,inactive,,,inactive,,,inactive,inactive,,
CNC(=O)c1ccccc1Sc1ccc2c(C=Cc3ccccn3)n[nH]c2c1,2.96 µM (active),3.32 µM (active),,,0.743 µM (active),,inactive,14.8 µM (active),16.6 µM (active),
COc1ccc(-c2coc3cc(O)cc(O)c3c2=O)cc1,inactive,10.5 µM (active),inactive,inactive,inactive,,inactive,,,24.1 µM (active)
Nc1ncnc2c1ncn2[C@@H]1O[C@@H](CO)[C@H](O)[C@H]1O,inactive,inactive,inactive,inactive,inactive,,inactive,,inactive,inactive
C[C@]12CC[C@@H]3c4ccc(O)cc4C[C@@H](CCCCCCCCCS(=O)CCCC(F)(F)C(F)(F)F)[C@H]3[C@H]1CC[C@H]2O (stereo partly drawn),inactive,,,inactive,inactive,inactive,inactive,,inactive,inactive
Cc1cccc(Nc2nc(-c3ccncc3)cs2)c1,16.6 µM (active),inactive,,,,,inactive,inactive,inactive,inactive
O=c1cc(-c2cccc3c2Sc2ccccc2S3)oc(N2CCOCC2)c1,inactive,18.7 µM (active),inactive,inactive,inactive,,inactive,,,
NC(=O)NN=Cc1ccc([N+](=O)[O-])o1,inactive,inactive,inactive,inactive,,,inactive,inactive,,inactive
CN(C)c1cc(NC(=O)CNC(C)(C)C)c(O)c2c1C[C@@H]1C[C@H]3[C@H](N(C)C)C(=O)C(C(N)=O)=C(O)[C@@]3(O)C(=O)C1=C2O,inactive,inactive,inactive,inactive,,,inactive,inactive,inactive,inactive
Cc1ccc(/C=N/NC(=O)c2ccccc2Oc2ccccc2)o1,20.9 µM (active),16.6 µM (active),,23.5 µM (active),,,,,18.7 µM (active),
Clc1ccc(-c2nc3sccn3c2C=NOCc2ccc(Cl)c(Cl)c2)cc1,inactive,,inactive,,inactive,,,,,

Structure (SMILES),Potency [1],Potency [2],Potency [3],Potency [4],Potency [5],Potency [6],Potency [7],Potency [8],Potency [9],Potency [10]
CN(C)Cc1cccc(N=C(c2ccccc2)c2c(O)[nH]c3cc(C(=O)N(C)C)ccc23)c1,18.7 µM (active),14.8 µM (active),15.3 µM (active),18.7 µM (active),,,inactive,11.8 µM (active),,21.5 µM (active)
COc1ccc(-c2oc3c(CC=C(C)C)c(OC4O[C@H](CO)[C@@H](O)[C@H](O)[C@@H]4O)cc(O)c3c(=O)c2OC2O[C@@H](C)[C@H](O)[C@@H](O)[C@@H]2O)cc1 (stereo partly drawn),18.7 µM (active),10.5 µM (active),,23.5 µM (active),23.5 µM (active),,,26.4 µM (active),20.9 µM (active),
O=C(N[C@@H](c1ccccc1)[C@@H]1CCCCN1)c1cccc(C(F)(F)F)c1Cl,inactive,20.9 µM (active),19.3 µM (active),7.43 µM (active),18.7 µM (active),,inactive,inactive,inactive,21.5 µM (active)
CO[C@H]1C[C@@H]2CC[C@@H](C)[C@@](O)(O2)C(=O)C(=O)N2CCCC[C@@H]2C(=O)O[C@H]([C@H](C)C[C@@H]2CC[C@H](OC(=O)C(C)(CO)CO)[C@H](OC)C2)CC(=O)[C@H](C)C=C(C)[C@@H](O)[C@@H](OC)C(=O)[C@H](C)C[C@H](C)C=CC=CC=C1C,11.8 µM (active),,30.6 µM (active),9.35 µM (active),20.9 µM (active),,,16.6 µM (active),23.5 µM (active),inactive
COc1ccc(C2Sc3ccccc3N(CCN(C)C)C(=O)C2OC(C)=O)cc1 (stereo not drawn),inactive,,inactive,inactive,,,inactive,,,
Cc1ccc(Nc2cc(-c3cccc(N4C(=O)c5ccccc5C4=O)c3)ncn2)cc1NS(C)(=O)=O,inactive,,,,23.5 µM (active),18.7 µM (active),inactive,33.2 µM (active),,
CC(C)OC(=O)CCCC=CC[C@@H]1[C@H](C=C[C@@H](O)COc2cccc(C(F)(F)F)c2)[C@H](O)C[C@@H]1O,23.5 µM (active),,,23.5 µM (active),inactive,inactive,inactive,14.8 µM (active),23.5 µM (active),
CC(=O)O[C@]1(C(C)=O)CC[C@H]2[C@@H]3C=C(Cl)C4=CC(=O)[C@@H]5C[C@@H]5[C@]4(C)[C@H]3CC[C@@]21C,inactive,,,inactive,inactive,,inactive,26.6 µM (active),inactive,
COc1cc2nc(-c3ccc(N4CCN(C)CC4)cc3)nc(NCCN3CCOCC3)c2cc1OC,,0.0372 µM (active),3.06 µM (active),1.48 µM (active),0.0187 µM (active),0.0235 µM (active),0.935 µM (active),0.296 µM (active),1.87 µM (active),4.82 µM (active)
NCCS,,inactive,inactive,inactive,inactive,inactive,inactive,inactive,inactive,inactive
CC(=Cc1ccccc1)C=C1SC(=S)N(CC(=O)O)C1=O,,13.2 µM (active),inactive,inactive,inactive,inactive,inactive,inactive,inactive,21.5 µM (active)
CC(C)=CC[C@@H](O)C1=CC(=O)c2c(O)ccc(O)c2C1=O,,1.05 µM (active),13.7 µM (active),0.743 µM (active),14.8 µM (active),0.935 µM (active),,18.7 µM (active),3.32 µM (active),6.81 µM (active)
O=c1c(-c2ccc(O)cc2)coc2cc(O[C@@H]3O[C@H](CO)[C@H](O)[C@H](O)[C@H]3O)ccc12,,inactive,inactive,inactive,inactive,inactive,inactive,inactive,inactive,inactive
COC1CCC(N(C(=O)C2CCC(C)CC2)c2cc(C3=CCCCC3)sc2C(=O)O)CC1 (stereo not drawn),,23.5 µM (active),inactive,,inactive,inactive,inactive,inactive,23.5 µM (active),inactive
CCN1CCC[C@H]1CNC(=O)c1cc(S(N)(=O)=O)ccc1OC,,inactive,inactive,inactive,inactive,inactive,inactive,inactive,inactive,inactive
O=C1NCC2(CCN(CCc3ccccc3)CC2)O1,,inactive,inactive,inactive,inactive,inactive,,inactive,inactive,inactive
CC(C)(C)NC(=O)Nc1cccc(Nc2ncc(F)c(NC(C)(C)CO)n2)c1,,3.32 µM (active),inactive,,,18.7 µM (active),,inactive,,
CC(=O)Nc1ccc([C@H](C)C(=O)Nc2ncc(C(C)C)s2)cc1,,0.332 µM (active),4.32 µM (active),2.35 µM (active),,0.743 µM (active),,4.18 µM (active),1.18 µM (active),4.82 µM (active)
CC(=O)c1ccc(S(=O)(=O)NC(=O)NC2CCCCC2)cc1,,inactive,inactive,inactive,inactive,inactive,,inactive,inactive,inactive
O=C(NCCN1CCOCC1)c1ccc(Cl)cc1,,inactive,inactive,inactive,inactive,inactive,inactive,inactive,inactive,inactive
